The results in this text go back to PubChem BioAssay.

Records with an inconclusive call do not appear. Calls of active or inactive are those of the source.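 How the source made its calls, unless noted: active means binding below the plate cutoff, the plate median minus 3 SD, with a reading above zero; inconclusive means below the plate cutoff but reading exactly zero; inactive means the rest.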

Experiment [1] is described as follows: rapamycin-like changes in RPL19A-GFP expression – cell-based, S. cerevisiae, multiplex flow cytometry, primary screen (AID 1862; in the data active means percent of DMSO control GFP below about 86%;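 further: lower values mimic rapamycin by blocking the RPL19A rise seen in DMSO cells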). The settings on record: S. cerevisiae RPL19A-GFP strain, flow cytometry fluorescence, 3 h; at 10 µM; stronger effect = lower value. In general terms: Flow cytometry measures light scatter and fluorescence of single cells or particles in a stream.

A short description of experiment [2]: TOR pathway GLN3 branch reporter MEP2-GFP changes – S. cerevisiae, multiplex flow cytometry, primary screen (AID 1867;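 active means GFP response, as percent of the DMSO control, above the screen-wide mean plus 3 SD, about 139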;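 further: median GFP channel fluorescence of barcode-gated MEP2-GFP cells measured by flow cytometry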). The following applies: S. cerevisiae MEP2-GFP strain, 3 h, at 10 µM, stronger effect = higher value, 100% means same as DMSO wells.
A short description of experiment [3]: TOR pathway RTG branch CIT2 reporter changes – S. cerevisiae, GFP fusion, multiplex flow cytometry, primary screen (AID 1870;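 active means percent response above a set limit, the screen-wide mean plus 3 SD, cut at about 130% in these data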;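 further: barcoded CIT2-GFP strain pooled with four other GFP strains with rapamycin as positive control; median GFP fluorescence per well over plate mean of DMSO wells so 100% = DMSO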). The settings on record: S. cerevisiae CIT2-GFP expression, 3 h, at 10 µM, stronger effect = higher value.
The nature of experiment [4]: TOR pathway LAP4-GFP level changes – S. cerevisiae, multiplex flow cytometry, primary screen (AID 1873;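 active means GFP signal, as percent of the solvent control, above the screen mean plus 3 SD, about 149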). The settings on record: S. cerevisiae LAP4-GFP expression, 3 h, at 10 µM, stronger effect = higher value.
Experiment [5] can be described thus: yeast AGP1-GFP level changes, GLN3 branch – cell-based, multiplex flow cytometry, S. cerevisiae, primary screen (AID 1887;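 active means GFP signal above the screen-wide mean plus 3 SD, that is over about 124.5% of the solvent control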;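 further: AGP1-GFP fusion strain of S. cerevisiae within a five-strain barcoded multiplex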). The following applies: 3 h, at 10 µM, stronger effect = higher value.
The nature of experiment [6]: reduced mouse 2C T cell binding to pMHC/ICAM-1 vesicles – MLPCN validation set, flow cytometry, LFA-1/ICAM-1 modulator project, pilot screen (AID 2523;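 active means response below a set limit, under 55% cells CD8-positive and vesicle-bound, and CD8 cells' 90th-percentile brightness under 279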;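 on vesicle binding response: mean PE anti-B7-1 fluorescence of CD8+ cells relative to row control; 100% = QL9-loaded vesicles with DMSO vehicle in the same plate row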). The settings on record: 2C mouse CD8+ T cells, at 7 µM, stronger effect = lower value; double positive events: measured here: CD8+/vesicle+ event percentage.
Experiment [7] deals with Integrin beta-1 (Homo sapiens) + Integrin alpha-4 (Homo sapiens) (UniProt P13612+P05556). Put plainly: alpha4beta1 integrin LIBS antibody binding reduction – U937 cells, HUTS-21 mAb, flow cytometry, validation set, VLA-4 allosteric modulator project, pilot screen (AID 2674;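 active means inhibition above 50%, about 3 SD of the validation set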;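 further: antibody binding induced by the VLA-4 ligand LDV present at three times its Kd; 0% = LDV ligand with antibody and no compound and 100% = antibody without LDV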). The following applies: HUTS-21 LIBS mAb binding, at 6.7 µM, stronger effect = higher value, binding induced by LDV ligand.

Experiment [8] can be described thus: calorie-restriction mimetic ROS inhibitors, yeast – validation compound set, pilot screen (AID 2706;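 active means superoxide response below 65% of plate, a cut near 3 SD across the whole screen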;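 further: yeast exposed to compound for one week at 30 degrees C before staining; 100% = mean of all compound wells on the same plate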). The settings on record: S. cerevisiae aging, superoxide DHE fluorescence; at 10 µM; stronger effect = lower value.
Experiment [9] deals with Beta-adrenergic receptor kinase 1 (Homo sapiens) (UniProt P25098). Put plainly: GRK2 binders displacing RNA aptamer, biochemical, validation, human GRK2, bead flow cytometry (AID 488806;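 active means aptamer binding inhibition above 30%, about 3 SD of noise from non-fluorescent compounds; inactive means inhibition at or below 30%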). The following applies: bead-bound GRK2, FAM-aptamer displacement, at 10 µM, stronger effect = higher value.
In experiment [10] the target is Beta-2 adrenergic receptor (Homo sapiens) (UniProt P07550). Nature of the experiment: agonist-induced loss of surface beta2AR – cell-based, FAP fluorogen, flow cytometry, validation set, pilot screen (AID 504459;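 active means percent response above 42, roughly 3 SD of non-fluorescent test compounds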;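 further: agonist-driven loss of surface beta2AR via internalization measured by FAP dye flow cytometry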). The settings on record: Am2.2-beta2AR cells, at 10 µM, stronger effect = higher value.
Experiment [11] deals with AP-2 complex subunit beta (Homo sapiens) (UniProt P63010). Put plainly: beta-arrestin/AP2 interaction blockers – biochemical, validation set, GST-AP2 beads, flow cytometry, pilot screen (AID 504541;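 active means inhibition above 54%, about 3 SD of non-fluorescent compounds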;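 further: AP2 carries R879A mutation and is captured from E. coli lysate; bead-bound FITC arrestin peptide fluorescence measuring arrestin peptide binding to AP2; 0% = DMSO wells and 100% = excess unlabeled arrestin peptide control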). The settings on record: FITC arrestin peptide, at 10 µM, stronger effect = higher value, AP2 beta2 appendage fragment, R879A mutant.
Experiment [12] can be described thus: cytosolic pH regulators acting via V-ATPase – S. cerevisiae, pHLuorin, HTS validation (AID 504600; in the data active means response above about 15%;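 further: plate controls were DMSO for no effect and reference compound for full effect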). The following applies: V-ATPase proton transport, at 10 µM, stronger effect = higher value.
In experiment [13] the test system is anti-desmoglein-3 scFv antibody binding to human DSG3. Put plainly: blockers of pathogenic pemphigus antibody–desmoglein-3 binding – biochemical, validation compound set, bead-based, flow cytometry, pilot screen (AID 588368).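 Further: signal is the median channel fluorescence of bead-bound GFP antibody.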 The following applies: Protein G beads, DSG3-Fc, scFv-GFP binding, at 10 µM, stronger effect = lower value.
Experiment [14] is described as follows: Nile Red efflux blockade in pump-expressing yeast – validation compound set, multiplex, phenotypic, pilot screen (AID 588506;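 active means efflux inhibition above 0.42, the validation set average plus 4 SD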;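 further: Nile Red retained in cells so higher fluorescence means more efflux inhibition; 0 = negative control wells and 1 = enniatin B 25 µM full block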). The settings on record: S. cerevisiae pump-expressing triplex, Nile Red efflux flow cytometry; at 10 µM; stronger effect = higher value; the pumps come from Candida albicans.
For experiment [15], the target named is ATP-binding cassette sub-family B member 6 (Homo sapiens) (UniProt Q9NP58). Nature of the experiment: blockers of ABCB6-driven porphyrin uptake – K562-ABCB6 cells, flow cytometry, validation set, pilot screen (AID 588550;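 active means inhibition above the screen-wide mean plus 3 SD, about 51%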;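 further: 0% = DMSO wells and 100% = benzethonium chloride 70 µM positive control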). The settings on record: K562-ABCB6 porphyrin accumulation, 1 h, at 10 µM, stronger effect = higher value.
Experiment [16] is described as follows: AML differentiation inducers, ER-HoxA9 marrow cells – cell-based, GFP/MAC1 double positive, flow cytometry, validation set, primary screen (AID 588685;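 active means differentiation response of at least 50%, scaled between solvent and reference control, from cells with both markers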;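 further: compound exposure lasts four days before antibody staining and flow analysis; 0% = DMSO wells and 100% = 5 µM fulvestrant positive control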). The following applies: stronger effect = higher value, normalized: vehicle 0, fulvestrant 100.

Beta-adrenergic receptor kinase 1 (Homo sapiens), sequence (P25098 whole entry, looked up): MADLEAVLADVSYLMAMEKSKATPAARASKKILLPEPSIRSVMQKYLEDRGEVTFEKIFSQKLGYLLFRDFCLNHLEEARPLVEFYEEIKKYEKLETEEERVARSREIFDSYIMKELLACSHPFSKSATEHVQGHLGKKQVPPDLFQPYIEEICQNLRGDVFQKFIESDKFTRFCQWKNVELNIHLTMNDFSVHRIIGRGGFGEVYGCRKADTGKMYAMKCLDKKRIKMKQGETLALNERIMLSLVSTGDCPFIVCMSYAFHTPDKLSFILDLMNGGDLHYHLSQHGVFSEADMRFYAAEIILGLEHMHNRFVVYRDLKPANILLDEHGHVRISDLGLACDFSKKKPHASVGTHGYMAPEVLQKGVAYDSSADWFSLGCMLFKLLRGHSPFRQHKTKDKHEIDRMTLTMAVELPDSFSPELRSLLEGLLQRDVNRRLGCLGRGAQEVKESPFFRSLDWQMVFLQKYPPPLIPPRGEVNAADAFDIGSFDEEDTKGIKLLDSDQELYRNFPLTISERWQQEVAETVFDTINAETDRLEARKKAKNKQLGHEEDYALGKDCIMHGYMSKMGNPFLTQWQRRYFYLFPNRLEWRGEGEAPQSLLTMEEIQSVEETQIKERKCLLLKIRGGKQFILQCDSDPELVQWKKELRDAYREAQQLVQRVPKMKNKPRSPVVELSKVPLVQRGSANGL
Beta-2 adrenergic receptor (Homo sapiens), sequence (P07550 whole entry, looked up): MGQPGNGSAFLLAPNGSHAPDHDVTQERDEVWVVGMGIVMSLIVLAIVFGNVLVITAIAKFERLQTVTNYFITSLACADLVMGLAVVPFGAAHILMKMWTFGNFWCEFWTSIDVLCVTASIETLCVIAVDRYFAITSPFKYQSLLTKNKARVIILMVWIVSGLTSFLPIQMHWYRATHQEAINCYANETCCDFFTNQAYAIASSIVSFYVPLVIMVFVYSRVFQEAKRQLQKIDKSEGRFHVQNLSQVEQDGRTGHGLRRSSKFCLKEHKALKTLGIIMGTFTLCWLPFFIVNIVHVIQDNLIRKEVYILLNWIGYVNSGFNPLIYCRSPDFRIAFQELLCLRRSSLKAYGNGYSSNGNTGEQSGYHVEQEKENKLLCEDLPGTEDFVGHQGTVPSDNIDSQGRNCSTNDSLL
ATP-binding cassette sub-family B member 6 (Homo sapiens), sequence (Q9NP58 whole entry, looked up): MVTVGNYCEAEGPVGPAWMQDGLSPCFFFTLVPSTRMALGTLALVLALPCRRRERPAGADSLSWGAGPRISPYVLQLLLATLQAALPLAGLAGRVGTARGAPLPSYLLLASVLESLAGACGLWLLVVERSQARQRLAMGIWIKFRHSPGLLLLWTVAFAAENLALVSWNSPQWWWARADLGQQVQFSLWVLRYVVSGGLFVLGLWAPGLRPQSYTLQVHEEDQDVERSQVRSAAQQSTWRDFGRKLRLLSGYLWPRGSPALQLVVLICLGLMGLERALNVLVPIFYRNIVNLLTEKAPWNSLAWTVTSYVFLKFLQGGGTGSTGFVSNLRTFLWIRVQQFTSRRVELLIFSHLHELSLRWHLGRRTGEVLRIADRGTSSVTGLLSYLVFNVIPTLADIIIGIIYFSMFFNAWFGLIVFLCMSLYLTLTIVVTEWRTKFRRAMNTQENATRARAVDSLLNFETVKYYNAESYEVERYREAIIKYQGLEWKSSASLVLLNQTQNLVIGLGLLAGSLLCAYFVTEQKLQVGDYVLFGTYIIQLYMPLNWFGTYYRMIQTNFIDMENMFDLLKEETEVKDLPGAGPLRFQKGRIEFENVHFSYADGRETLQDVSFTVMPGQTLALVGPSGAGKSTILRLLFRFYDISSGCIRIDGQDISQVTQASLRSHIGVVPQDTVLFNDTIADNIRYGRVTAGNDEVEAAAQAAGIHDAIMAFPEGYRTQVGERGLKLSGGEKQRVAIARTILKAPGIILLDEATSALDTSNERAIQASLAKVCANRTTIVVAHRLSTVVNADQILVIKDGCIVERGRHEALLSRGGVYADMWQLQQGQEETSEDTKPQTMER
Integrin beta-1 (Homo sapiens) + Integrin alpha-4 (Homo sapiens), sequence (P05556 whole entry, looked up): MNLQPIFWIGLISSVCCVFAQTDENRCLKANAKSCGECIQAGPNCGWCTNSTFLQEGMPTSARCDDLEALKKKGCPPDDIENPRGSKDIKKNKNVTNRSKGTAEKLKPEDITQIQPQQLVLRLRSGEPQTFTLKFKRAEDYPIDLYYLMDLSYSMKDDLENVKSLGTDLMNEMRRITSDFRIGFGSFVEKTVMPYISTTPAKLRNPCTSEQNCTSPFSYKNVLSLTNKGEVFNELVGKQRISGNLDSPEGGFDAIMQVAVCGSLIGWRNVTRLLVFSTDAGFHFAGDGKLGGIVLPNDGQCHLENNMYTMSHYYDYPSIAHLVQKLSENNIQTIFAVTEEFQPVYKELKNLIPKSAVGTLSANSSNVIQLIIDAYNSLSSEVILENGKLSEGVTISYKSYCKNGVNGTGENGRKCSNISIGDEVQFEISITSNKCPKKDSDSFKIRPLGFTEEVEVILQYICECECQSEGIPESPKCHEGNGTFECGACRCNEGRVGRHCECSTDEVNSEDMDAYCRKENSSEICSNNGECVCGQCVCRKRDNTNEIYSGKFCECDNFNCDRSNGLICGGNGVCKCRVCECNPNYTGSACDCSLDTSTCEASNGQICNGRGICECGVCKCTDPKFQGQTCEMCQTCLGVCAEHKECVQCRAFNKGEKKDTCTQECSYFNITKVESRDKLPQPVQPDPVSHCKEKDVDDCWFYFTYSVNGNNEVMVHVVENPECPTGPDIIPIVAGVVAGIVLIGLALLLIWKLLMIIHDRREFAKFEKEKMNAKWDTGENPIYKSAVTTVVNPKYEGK
Integrin beta-1 (Homo sapiens) + Integrin alpha-4 (Homo sapiens), sequence (P13612 whole entry, looked up): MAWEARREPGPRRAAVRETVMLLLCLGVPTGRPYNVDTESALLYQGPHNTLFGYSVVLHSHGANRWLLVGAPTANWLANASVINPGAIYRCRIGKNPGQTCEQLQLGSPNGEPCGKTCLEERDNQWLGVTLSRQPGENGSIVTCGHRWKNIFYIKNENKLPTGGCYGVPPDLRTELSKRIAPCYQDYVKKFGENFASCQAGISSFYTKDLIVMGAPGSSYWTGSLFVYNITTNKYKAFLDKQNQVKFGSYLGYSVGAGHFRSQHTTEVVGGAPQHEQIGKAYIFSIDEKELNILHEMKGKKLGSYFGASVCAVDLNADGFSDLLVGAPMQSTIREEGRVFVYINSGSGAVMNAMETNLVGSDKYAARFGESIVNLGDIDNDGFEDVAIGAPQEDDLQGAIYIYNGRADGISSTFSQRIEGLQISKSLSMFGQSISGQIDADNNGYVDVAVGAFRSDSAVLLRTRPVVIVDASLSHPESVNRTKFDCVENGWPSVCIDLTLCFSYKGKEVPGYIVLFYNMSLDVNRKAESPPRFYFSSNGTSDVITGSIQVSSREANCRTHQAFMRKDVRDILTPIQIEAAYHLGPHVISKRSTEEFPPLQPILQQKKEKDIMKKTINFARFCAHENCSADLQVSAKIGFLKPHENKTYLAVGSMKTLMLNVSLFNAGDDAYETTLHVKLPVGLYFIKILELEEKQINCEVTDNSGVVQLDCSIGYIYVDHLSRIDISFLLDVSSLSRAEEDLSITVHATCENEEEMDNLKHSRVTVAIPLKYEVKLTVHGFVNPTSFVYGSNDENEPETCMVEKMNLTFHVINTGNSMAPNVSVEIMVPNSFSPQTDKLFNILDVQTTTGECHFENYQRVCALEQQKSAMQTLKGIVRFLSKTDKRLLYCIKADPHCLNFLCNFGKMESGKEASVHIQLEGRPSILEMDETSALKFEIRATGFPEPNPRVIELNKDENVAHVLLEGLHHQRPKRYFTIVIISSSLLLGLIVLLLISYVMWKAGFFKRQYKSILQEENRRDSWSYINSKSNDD
AP-2 complex subunit beta (Homo sapiens), sequence (P63010 whole entry, looked up, the tested form may be a part, one chain of several): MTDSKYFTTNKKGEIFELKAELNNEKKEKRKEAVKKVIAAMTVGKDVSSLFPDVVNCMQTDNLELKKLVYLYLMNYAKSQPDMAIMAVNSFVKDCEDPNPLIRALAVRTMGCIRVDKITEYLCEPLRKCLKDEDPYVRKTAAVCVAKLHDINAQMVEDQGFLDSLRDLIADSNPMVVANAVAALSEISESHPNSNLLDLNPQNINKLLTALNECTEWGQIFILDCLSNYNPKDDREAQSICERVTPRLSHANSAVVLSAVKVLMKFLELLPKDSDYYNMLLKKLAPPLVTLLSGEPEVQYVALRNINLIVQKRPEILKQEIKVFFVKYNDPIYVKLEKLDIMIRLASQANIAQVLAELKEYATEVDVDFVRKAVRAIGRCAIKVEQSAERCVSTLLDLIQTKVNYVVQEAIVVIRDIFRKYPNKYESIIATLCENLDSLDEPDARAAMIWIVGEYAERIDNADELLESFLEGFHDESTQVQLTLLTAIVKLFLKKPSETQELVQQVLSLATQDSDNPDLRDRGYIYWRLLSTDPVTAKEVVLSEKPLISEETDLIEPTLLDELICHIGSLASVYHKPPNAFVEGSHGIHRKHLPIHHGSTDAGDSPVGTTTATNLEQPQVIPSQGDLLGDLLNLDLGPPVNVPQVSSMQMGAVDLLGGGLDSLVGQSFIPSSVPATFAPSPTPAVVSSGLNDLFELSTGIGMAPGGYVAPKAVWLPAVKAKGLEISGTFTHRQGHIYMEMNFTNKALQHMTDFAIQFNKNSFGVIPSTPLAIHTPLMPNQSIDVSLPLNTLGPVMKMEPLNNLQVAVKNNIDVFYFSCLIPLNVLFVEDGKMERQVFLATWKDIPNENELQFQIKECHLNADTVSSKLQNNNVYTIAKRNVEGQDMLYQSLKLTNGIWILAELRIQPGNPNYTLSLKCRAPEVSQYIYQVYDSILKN

`COc1ccc(C(C)N2CC34C=CC(O3)C(C(=O)OCC(C)C)C4C2=O)cc1` (stereo not given): the percent of DMSO control GFP in experiment [1] was 103% (inactive). Further, the values for the GFP response vs DMSO in experiment [2] and in experiment [4] were 107% (inactive) and 92% (inactive), respectively. Moreover, the percent response of DMSO control in [3] was 96.6% (inactive). For the same molecule, in [5], the GFP response, % of DMSO was 107% (inactive). This molecule also yielded a double positive events in experiment [6] of 63.5%. For the same molecule, in experiment [6], the vesicle binding response was 5650% (inactive). The inhibition in experiment [7] is -10.8% (inactive); in experiment [11], -17.5% (inactive); in experiment [15], -4% (inactive). The superoxide response (% of plate) in experiment [8] was 98.6% (inactive). The aptamer binding inhibition in experiment [9] is 1% (inactive). For the same molecule, the values for the response in [10] and in experiment [12] were -2.15% (inactive) and 3.8% (inactive), respectively. The binding (% of control) in experiment [13] is 96.9% (inactive). Moreover, in experiment [14], the efflux inhibition (fraction of control) is 0.02 (inactive). Further, in experiment [16], the differentiation response is -8.55% (inactive).
Regarding `CC(C)=CCC(C)(C)/C=N/NC(N)=O`, in experiment [1], the percent of DMSO control GFP is 101% (inactive). Besides, the GFP response vs DMSO in [2] is 102% (inactive); in [4], 109% (inactive). In addition, the percent response of DMSO control in experiment [3] is 98.3% (inactive). For the same molecule, the GFP response, % of DMSO in [5] is 111% (inactive). The molecule also gave a double positive events in experiment [6] of 59.7%. Further, the vesicle binding response in [6] is 464% (inactive). Also, the inhibition is 14.2% (inactive) in experiment [7], -2.34% (inactive) in experiment [11] and 4% (inactive) in [15]. Moreover, the superoxide response (% of plate) in experiment [8] is 97.9% (inactive). In addition, the aptamer binding inhibition in experiment [9] is 4% (inactive). Also, the response is -21.9% (inactive) in experiment [10] and 1.02% (inactive) in experiment [12]. In addition, in [13], the binding (% of control) was 100% (inactive). For the same molecule, the efflux inhibition (fraction of control) in experiment [14] was 0 (inactive). Further, the differentiation response in experiment [16] was 5.85% (inactive).
As to `COC(=O)[C@@H](N)CS`, in [1], the percent of DMSO control GFP was 102% (inactive). For the same molecule, the GFP response vs DMSO in [2] is 102% (inactive); in [4] it was 95.1% (inactive). Further, the percent response of DMSO control in experiment [3] is 98.2% (inactive). Moreover, the GFP response, % of DMSO in experiment [5] is 103% (inactive). The molecule also came in with a double positive events in experiment [6] of 60.5%. For the same molecule, in experiment [6], the vesicle binding response is 61.8% (inactive). The results for the inhibition in experiment [7], in [11] and in [15] were -3.18% (inactive), -20.1% (inactive) and 4% (inactive), respectively. Further, the superoxide response (% of plate) in experiment [8] is 101% (inactive). For the same molecule, in experiment [9], the aptamer binding inhibition was 8% (inactive). Besides, the response is 15.2% (inactive) in [10] and 0.91% (inactive) in experiment [12]. In addition, the binding (% of control) in [13] was 95.6% (inactive). Moreover, the efflux inhibition (fraction of control) in experiment [14] is 0.2 (inactive). Moreover, the differentiation response in [16] is -3.4% (inactive).
In the case of `COc1cc(OC)cc(C(C)=O)c1`, in [1], the percent of DMSO control GFP was 96% (inactive). In addition, the GFP response vs DMSO in experiment [2] is 91.8% (inactive); in [4], 99.5% (inactive). For the same molecule, the percent response of DMSO control in experiment [3] is 95.1% (inactive). Further, in experiment [5], the GFP response, % of DMSO was 104% (inactive). Besides, the double positive events in [6] amounted to 68.7%. The vesicle binding response in [6] was 149% (inactive). For the same molecule, the figures for the inhibition in experiment [7], in [11] and in experiment [15] were 14.2% (inactive), -2.85% (inactive) and 5% (inactive), respectively. Also, in experiment [8], the superoxide response (% of plate) was 94.5% (inactive). For the same molecule, in experiment [9], the aptamer binding inhibition was 9% (inactive). Further, the response is -14.6% (inactive) in [10] and -2.23% (inactive) in [12]. The binding (% of control) in experiment [13] is 81.3% (inactive). The efflux inhibition (fraction of control) in [14] was 0 (inactive). In experiment [16], the differentiation response is -6.96% (inactive).
On to `O=C(O)C1CSC(c2ccc3c(c2)OCO3)N1` (stereo not given), for which the percent of DMSO control GFP in [1] was 93.9% (inactive). Besides, the GFP response vs DMSO is 121% (inactive) in experiment [2] and 78.7% (inactive) in [4]. Moreover, the percent response of DMSO control in experiment [3] was 101% (inactive). Moreover, the GFP response, % of DMSO in experiment [5] is 90.3% (inactive). In experiment [6], this molecule came in with a double positive events of 61.8%. The vesicle binding response in experiment [6] was 197% (inactive). Besides, the inhibition in experiment [7] is -7.12% (inactive); in experiment [11], -4.96% (inactive); in experiment [15] it was 9% (inactive). Moreover, the superoxide response (% of plate) in [8] was 86.1% (inactive). Also, the aptamer binding inhibition in experiment [9] is 3% (inactive). Also, the response in experiment [10] was -4.07% (inactive); in [12], 0.02% (inactive). Besides, the binding (% of control) in experiment [13] is 105% (inactive). The efflux inhibition (fraction of control) in experiment [14] was -0.2 (inactive). Also, the differentiation response in [16] is -4.91% (inactive).

As a reminder, the inhibition is the change of the read-out against control, counted positive when it falls.
